Test results as given in PubChem BioAssay (NCI).
About 83,000 compounds went through this panel and 20% of them were active in at least one assay; those are over-represented in the sample as a whole.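 Treatment: one concentration, 48 hours, 96-well format. Scoring: percent growth, with anything below 10 considered active.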 Calls of active or inactive are those of the source.

Legend:
Assay in all cases: NCI-60 one-dose screen, 48 h (100 = growth as untreated, 0 = no growth, -100 = all killed)
Conditions in all cases: 10 µM
T-47D breast = system: T-47D breast
MDA-MB-435 melanoma = system: MDA-MB-435 melanoma
SW-620 colon = system: SW-620 colon
MCF7 breast = system: MCF7 breast
HCT-116 colon = system: HCT-116 colon
HCC-2998 colon = system: HCC-2998 colon
MDA-MB-468 breast = system: MDA-MB-468 breast
KM12 colon = system: KM12 colon

Measured: growth

COc1ccc2nc(Cl)c(-c3cc(-c4ccccc4)nc(=O)[nH]3)cc2c1
active: HCT-116 colon 9.44%
inactive: T-47D breast 37.8% | MDA-MB-435 melanoma 75.9% | SW-620 colon 11.1% | MCF7 breast 10.2% | HCC-2998 colon 84.9% | MDA-MB-468 breast 28.5%

CCOC(=O)C1=C(N)N(c2ccccc2)C2=C(C(=O)CC(C)(C)C2)C1c1ccccc1OC (stereo unspecified)
inactive: T-47D breast 92.7% | MDA-MB-435 melanoma 112% | SW-620 colon 107% | MCF7 breast 89.7% | HCT-116 colon 101% | HCC-2998 colon 101% | KM12 colon 113% | MDA-MB-468 breast 88.7%

COc1ccccc1[C@H]1C(C(=O)c2ccc(O)cc2)C2(N[C@@H]1c1ccccc1)C(=O)Nc1ccc(Br)cc12 (stereo partly specified)
active: MCF7 breast 3.19% | HCC-2998 colon -38.6% | MDA-MB-468 breast -42.9%
inactive: T-47D breast 45.8% | MDA-MB-435 melanoma 14.2% | SW-620 colon 13.6% | HCT-116 colon 39.6% | KM12 colon 14.3%

O=C1NC(=NC23CC4CC(CC(C4)C2)C3)N/C1=C\c1ccc2ncccc2n1
active: T-47D breast -9.66% | MDA-MB-435 melanoma -11.4% | SW-620 colon 2.73% | MCF7 breast -19.4% | HCC-2998 colon 3.26% | KM12 colon -0.698% | MDA-MB-468 breast -63%
inactive: HCT-116 colon 17.9%

O=c1[nH]c2ccccc2cc1CSc1ccc(Nc2nccc(-c3ccc(C(F)(F)F)cc3)n2)cc1
inactive: T-47D breast 18.8% | MDA-MB-435 melanoma 63.3% | SW-620 colon 31% | MCF7 breast 25.3% | HCC-2998 colon 48.1% | KM12 colon 46.8%
active: HCT-116 colon 6.96% | MDA-MB-468 breast -17.5%

CN1CCN(c2ccc(Nc3nc(NCCCNC(=O)c4ccccc4)c4sccc4n3)cc2)CC1
inactive: T-47D breast 54.3% | MDA-MB-435 melanoma 64.4% | SW-620 colon 60.6% | MCF7 breast 38.4% | HCT-116 colon 30.9% | HCC-2998 colon 83.2% | KM12 colon 54.4% | MDA-MB-468 breast 68.4%

CC1=C(C(=O)OC(C)C)C(c2ccc(O)cc2)NC(=S)N1 (stereo unspecified)
inactive: T-47D breast 102% | MDA-MB-435 melanoma 110% | SW-620 colon 120% | MCF7 breast 97.7% | HCT-116 colon 98.1% | HCC-2998 colon 107% | KM12 colon 106% | MDA-MB-468 breast 99%

O=c1nc(-c2ccccc2)cc(-c2cc3ccccc3nc2Cl)[nH]1
active: SW-620 colon -63.6% | MCF7 breast 4.69% | HCT-116 colon -91.6%
inactive: T-47D breast 45.5% | MDA-MB-435 melanoma 53.5% | HCC-2998 colon 44.9% | MDA-MB-468 breast 17.2%

O=C(CSc1nnc(-c2c[nH]c3ccccc23)n1-c1ccccc1)Nc1ccc(C(=O)/C=C/c2ccccc2Cl)cc1
inactive: T-47D breast 43.1% | MDA-MB-435 melanoma 65.8% | SW-620 colon 87.6% | MCF7 breast 40.4% | HCT-116 colon 22.1% | HCC-2998 colon 94.6% | KM12 colon 74.7% | MDA-MB-468 breast 72.1%

O=C(CSc1nnc(-c2c[nH]c3ccccc23)n1-c1ccccc1)c1ccc(Cl)cc1
inactive: T-47D breast 54.6% | MDA-MB-435 melanoma 79.2% | SW-620 colon 70.3% | MCF7 breast 38.4% | HCT-116 colon 45.7% | HCC-2998 colon 78.1% | KM12 colon 78.7%

COc1ccc(-c2cc(-c3cc(C(=O)c4ccccc4)n4ccc(C)cc34)nc(N)c2C#N)cc1
inactive: T-47D breast 65.1% | MDA-MB-435 melanoma 78.5% | SW-620 colon 78.9% | MCF7 breast 53.3% | HCT-116 colon 58.1% | HCC-2998 colon 80.9% | KM12 colon 85.4% | MDA-MB-468 breast 48.6%

O=C(Nc1ccc(OCc2ccccc2)cc1)Nc1ccc(Cl)c(C(F)(F)F)c1
active: T-47D breast -2.54% | MDA-MB-435 melanoma -1.55% | MCF7 breast 2.34% | HCT-116 colon 2.43% | KM12 colon 1.83% | MDA-MB-468 breast -36%
inactive: SW-620 colon 13% | HCC-2998 colon 21.4%

CN1C(=O)N(C)C2SC(N/N=C/c3ccc(F)cc3)=NC21 (stereo unspecified)
active: MDA-MB-435 melanoma -28.8% | MDA-MB-468 breast -12.3%
inactive: T-47D breast 37.9% | SW-620 colon 30.1% | MCF7 breast 21.6% | HCT-116 colon 24.9% | HCC-2998 colon 69.8% | KM12 colon 28.2%
